Measured values reported in PubChem BioAssay AID1986 (Sanford-Burnham Center for Chemical Genomics, 2009).
The whole screen tested about 290,000 compounds, of which about 890 (0.31%) were called active. Cut-off read from the data, not from the text of the source: active = inhibition mostly above about 52% (no sharp cut-off); inactive = mostly below about 76%. What follows is part of a selection rich in actives, with near analogues and random picks from the rest.

Test: inhibitors of HIV fusion peptide binding, primary screen, biochemical, uHTS, fluorescence dequenching (AID 1986)
Settings: cell-free peptide binding, 30 min, stronger effect = higher value
[1] = measured here: repeat confirmation average inhibition, at 18.6 µM

Row | SMILES | inhibition (at 20 µM) | inhibition [1] [%]
1 | COc1ccc(C2CC(=O)c3cnc(NC(=O)c4cccc(OC)c4)nc3C2)cc1 (configuration not stated) | 5.8% (inactive) | –
2 | O=C1NC(=S)S/C1=C\C=C\c1ccc([N+](=O)[O-])o1 | 56.6% (active) | –
3 | COC(=O)c1nn(-c2ccc(OC)cc2)ccc1=O | -2.9% (inactive) | –
4 | CCC(=O)Nc1ccc(-c2nnc(SCc3ccc(C(=O)Nc4nccs4)cc3)n2CC)cc1 | -0.6% (inactive) | –
5 | N#C/C(=C\c1ccco1)C(=O)Nc1cccc2ncccc12 | 1.5% (inactive) | –
6 | CC(C)(C)c1ccc(-c2nnc3sc(-c4ccncc4)nn23)cc1 | -2.8% (inactive) | –
7 | COc1ccc2nc(N/C(N)=N/C(=S)Nc3cccc(C)c3)nc(C)c2c1 | 1.7% (inactive) | –
8 | O=C(O)CCCN1C(=O)/C(=C/c2ccncc2)SC1=S | -0.7% (inactive) | –
9 | CC(C)CC1=NN2C(=N)/C(=C\c3coc4ccccc4c3=O)C(=O)N=C2S1 | 148% (inactive) | –
10 | O=Cc1c(Sc2ccccc2)nc2ccccn2c1=O | 2.6% (inactive) | –
11 | CC1=CC(=C(C#N)C#N)c2ccccc2N1C | 146% (inactive) | –
12 | Cc1cc(C)nc(SCc2nc(N)nc(-c3ccccc3O)n2)n1 | -1.6% (inactive) | –
13 | COc1cc(C=C(c2nc3ccccc3s2)c2nc3ccccc3s2)cc(OC)c1O | 26.6% (inactive) | –
14 | Cc1cc(C)c2c(c1)NC(c1cc3c(cc1Br)OCO3)C1CC=CC21 (configuration not stated) | 7.4% (inactive) | –
15 | Cc1ccc(-c2c(C#N)c(N)n(-c3ccccc3)c(=O)c2C#N)cc1 | -0.6% (inactive) | –
16 | CCCCN(C)CCNC(=O)c1ccc(Cn2c(=S)[nH]c3ccc(Br)cc3c2=O)cc1 | -3.1% (inactive) | –
17 | O=C1NC(=S)S/C1=C/c1ccc(N2CCOCC2)o1 | 18.7% (inactive) | –
18 | Cc1onc(-c2ccccc2)c1-c1csc(N/N=C/c2ccccc2)n1 | -1.5% (inactive) | –
19 | C(=N\Nc1nc(N2CCCC2)nc(N2CCCC2)n1)/c1ccncc1 | -0.1% (inactive) | –
20 | COc1cc(/C=C(\C#N)C(=O)NCC2CCCO2)ccc1OC(C)C (configuration not stated) | -1.4% (inactive) | –
21 | O=c1c2ccccc2nc(/C=C/c2c[nH]c3ccccc23)n1CCO | 5.3% (inactive) | –
22 | COc1cc(/C=C2\SC(=O)NC2=O)ccc1Oc1ccc([N+](=O)[O-])cc1[N+](=O)[O-] | 63% (active) | –
23 | O=C(Cc1ccc(Cl)cc1)Nc1cc(S(=O)(=O)N2CCOCC2)ccc1N1CCCC1 | 1.2% (inactive) | –
24 | CCOc1ccc(Br)cc1S(=O)(=O)N1CCC(C(N)=O)CC1 | -0.7% (inactive) | –
25 | Cc1ccc(S(=O)(=O)NC(=O)c2ccc(-c3ccc(C)c4ccccc34)o2)cc1 | 23.3% (inactive) | –

Row | SMILES | inhibition (at 20 µM) | inhibition [1] [%]
26 | O=C(O)c1cccc(N2C(=O)/C(=C/c3ccc(SCc4ccc(Cl)cc4)o3)SC2=S)c1 | 63% (active) | –
27 | O=C(O)c1cc(-c2ccco2)nn1-c1cccc(Cl)c1 | 74.3% (active) | –
28 | C/C(CC(=O)Nc1ccc(Cl)c(C(F)(F)F)c1)=N\NC(=O)c1cccc(O)c1 | 4.2% (inactive) | –
29 | Cc1cc(-c2csc(N)n2)c(C)n1Cc1ccco1 | 46.3% (inactive) | –
30 | Cc1cc(S(=O)(=O)N2CCCC2)c(C)s1 | -1.2% (inactive) | –
31 | CC(C)NC(=O)CSc1nnc(-c2ccc(S(=O)(=O)N3CCCC3)cc2)n1CC1CCCO1 (configuration not stated) | -1.1% (inactive) | –
32 | Cn1nc(C(F)(F)F)cc1-c1ccc(/C=C(\C#N)C(=O)c2ccccc2)s1 | 92% (active) | 179
33 | COc1cc(COCC(O)CN2CCOCC2)cc(OC)c1OC (configuration not stated) | -2.1% (inactive) | –
34 | Cc1ccc(C(=O)Nc2ccc(Oc3ccc(C(=O)O)c(C(=O)O)c3)cc2)cc1C | 17.4% (inactive) | –
35 | Cc1cccc2c1N(C(=O)c1ccco1)C(C)(C)c1ssc(=S)c1-2 | -4.4% (inactive) | –
36 | NC(=S)Nc1ccc(Cl)cc1Cl | -1.7% (inactive) | –
37 | COC/C=C/C1=CC2=CC(=O)C(C)(OC(=O)c3ccco3)C(=O)C2=CO1 (configuration not stated) | 51% (active) | –
38 | COc1cc(/C=C2/SC(=O)N(Cc3ccccc3)C2=O)ccc1OCc1ccncc1 | -4.2% (inactive) | –
39 | COc1ccccc1NC(=O)/C(C#N)=C/C=C/c1ccco1 | 24.1% (inactive) | –
40 | CCc1oc2ccccc2c1C(=O)c1cc(Br)c(O)c(Br)c1 | 57.5% (active) | 71.4
41 | NC1=NC(=O)/C(=C\c2cc([N+](=O)[O-])ccc2Cl)S1 | -3.5% (inactive) | –
42 | Cn1c(COc2ccccc2)nnc1SCC(=O)NCc1ccccc1 | -0.1% (inactive) | –
43 | O=C1NC(=S)/C(=C\c2ccc(-c3ccccc3Cl)o2)S1 | 70.7% (inactive) | 0.5
44 | COc1ccccc1C(C)NC(=O)CCOc1cccc(C)c1 (configuration not stated) | -1.1% (inactive) | –
45 | Cc1nc(NC(=O)/C=C/c2ccccc2)sc1C(=O)N1CCCCC1 | -0.3% (inactive) | –
46 | O=C(Cc1cccs1)N/N=C/c1ccco1 | 5% (inactive) | –
47 | CN1C(=S)N(c2cccnc2)C(=O)/C1=C\c1ccc(N(C)C)cc1 | 6.7% (inactive) | –
48 | CSCC(C)N1CCC(Oc2cccc(C(=O)NCc3ccccn3)c2)CC1 (configuration not stated) | 17% (inactive) | –
49 | CC1=CC2=NC(=O)/C(=C\c3cc(C)n(-c4ccccc4F)c3C)C(=N)N2O1 | 3.2% (inactive) | –
